# CtBP-E1A blk: qHTS Assay for Inhibitors of the CtBP/E1A Interaction. CtBP / adenovirus E1A interaction (AlphaScreen). AlphaScreen GST-E1A/His-CtBP binding, 1536-well; stronger effect = lower value. activity change, % (no concentration beside the values). 340,000 compounds, 0.49% hits. AID 651724, 2012; in the data active = activity change below about -65%; inconclusive = mostly about -30% to -63%
#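 Homogeneous bead-based format: GST-tagged E1A captured on glutathione donor beads, His-tagged CtBP on nickel acceptor beads; compounds precede bead addition by 2 h at 37 °C.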
# TDP1 cell CPT: qHTS for Inhibitors of human tyrosyl-DNA phosphodiesterase 1 (TDP1): qHTS in cells in presence of CPT; AID 686979, 2013; 420,000 compounds, 12% hits; chicken DT40 Tdp1-/-;hTDP1 cells + 20 nM CPT, ATP luminescence, 48 h; Potency, µM (series often up to 46.2 µM), for inactives: top-dose activity change, negative = growth inhibition, actives largely listed as inhibitors; note: potency is the fitted concentration of half-maximal effect; nearly all actives have a fitted effect of over 55% in size
#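 Chicken DT40 Tdp1-/- cells stably complemented with human TDP1 were seeded at 400 cells/well in medium containing 20 nM camptothecin, exposed to pin-transferred compounds, and grown at 37 °C for at least 48 hr. Viability was read as ATP luminescence.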
# TDP1 inh: qHTS Assay for Inhibitors of Tyrosyl-DNA Phosphodiesterase (TDP1). Potency, µM (series often up to 130 µM), for the others: top-dose activity change, negative = inhibition, hits mostly inhibitors. recombinant TDP1, AlphaScreen DNA substrate cleavage. 350,000 compounds, 0.28% hits; note: potency is the fitted concentration of half-maximal effect; nearly all actives have a fitted effect of over 40% in size
#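 Recombinant E. coli-expressed Tdp1 (1 nM) preincubated with compound 15 min at RT, then 5'-biotin/3'-phosphotyrosine-FITC DNA substrate (15 nM) added for 5 min. AlphaScreen beads (10 ug/ml) added, 10 min RT; tyrosine-FITC cleavage read as signal loss.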
# IL1B secr inh: qHTS for Inhibitors of Inflammasome Signaling: IL-1-beta AlphaLISA Primary Screen; THP-1 LPS/ATP IL-1B secretion, AlphaLISA, 16 h; stronger effect = lower value; activity change, % at 57.5 µM; 360,000 compounds, 4.7% hits; in the data active = activity change below about -50%; inconclusive = mostly about -30% to -49%
#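 Secreted IL-1B measured by AlphaLISA bead assay after 16 h compound exposure of THP-1 cells; compounds (final up to 57.5 uM) added 1 h before LPS (250 ng/mL) and ATP (1.25 mM) stimulation; lower signal means less secretion.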
# Six1-Eya2 blk: qHTS Assay for Inhibitors of the Six1/Eya2 Interaction; Homeobox protein SIX1 (Homo sapiens) + Protein phosphatase EYA2 (Homo sapiens), …; AID 651725, 2012; activity change, % (concentration not given with the values); 360,000 compounds, 0.56% hits; AlphaScreen GST-Six1/His-Eya2 binding, biochemical; stronger effect = lower value; in the data active = activity change below about -65%; inconclusive = mostly about -30% to -63%
# Target sequence (O00167 whole entry, looked up): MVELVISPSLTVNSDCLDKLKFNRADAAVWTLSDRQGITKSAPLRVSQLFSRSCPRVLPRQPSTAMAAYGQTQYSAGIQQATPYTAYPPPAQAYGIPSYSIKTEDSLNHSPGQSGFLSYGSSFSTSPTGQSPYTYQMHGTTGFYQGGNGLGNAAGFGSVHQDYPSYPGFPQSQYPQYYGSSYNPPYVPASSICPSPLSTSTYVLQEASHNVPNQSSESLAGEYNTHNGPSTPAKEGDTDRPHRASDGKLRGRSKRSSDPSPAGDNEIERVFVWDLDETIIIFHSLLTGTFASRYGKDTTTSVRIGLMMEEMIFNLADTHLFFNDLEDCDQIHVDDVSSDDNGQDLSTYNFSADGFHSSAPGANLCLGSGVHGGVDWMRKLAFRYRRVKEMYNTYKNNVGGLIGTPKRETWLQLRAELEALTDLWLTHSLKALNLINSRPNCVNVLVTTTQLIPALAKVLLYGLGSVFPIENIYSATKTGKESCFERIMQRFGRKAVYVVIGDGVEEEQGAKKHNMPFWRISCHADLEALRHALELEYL
# Target sequence (Q15475 whole entry, looked up): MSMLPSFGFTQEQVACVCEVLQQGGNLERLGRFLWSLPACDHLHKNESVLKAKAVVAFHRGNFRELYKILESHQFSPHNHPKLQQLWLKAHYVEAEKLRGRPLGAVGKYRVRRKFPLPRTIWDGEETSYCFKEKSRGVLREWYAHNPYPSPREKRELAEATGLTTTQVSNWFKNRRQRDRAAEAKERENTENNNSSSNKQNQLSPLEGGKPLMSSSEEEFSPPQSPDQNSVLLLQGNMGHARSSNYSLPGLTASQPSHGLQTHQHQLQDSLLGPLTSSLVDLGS
#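 Compounds are tested against tagged Six1 and Eya2 proteins bridged by glutathione donor and nickel acceptor beads; after a one-hour incubation at 37 °C without light, AlphaScreen emission is recorded.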
# DT40 TDP1 no CPT: qHTS for Inhibitors of human tyrosyl-DNA phosphodiesterase 1 (TDP1): qHTS in cells in absence of CPT | DT40 Tdp1-/- hTDP1 cells, no CPT, ATP luminescence, 48 h | Potency, µM (doses to about 46.2 µM), for the others: at the highest dose activity change, negative = growth inhibition, actives largely listed as inhibitors | 420,000 compounds, 15% hits | AID 686978, 2013; note: potency is the fitted concentration of half-maximal effect; nearly all actives have a fitted effect of over 55% in size
#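 DT40 Tdp1-/-;hTDP1 cells, no CPT (DMSO vehicle only), 400 cells/well; compounds pin-transferred; ≥48 hr, 37 °C; CellTiter-Glo 30 min RT dark, luminescence read.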
# * hit, by the source's call; u = inconclusive; x = no result given; [ ] = another dose, or the depositor's remark. The list is not random: actives were taken first. Their share in the collection is about 18%. Unless noted, calls come from the whole dose curve; as a rule, active = well fitted curve in the direction sought with a large enough effect; inconclusive = small, poorly fitted or top-dose-only effect, or another doubt; inactive = no such curve, though single readings can be large; an effect the other way counts as inactive or inconclusive. % is set by controls: 0 for no effect and ±100 for the full control effect.
SMILES,CtBP-E1A blk,TDP1 cell CPT,TDP1 inh,IL1B secr inh,Six1-Eya2 blk,DT40 TDP1 no CPT
COc1ccc(Cl)cc1Cn1c(C)c(C(=O)NCc2ccc(C#N)cc2)sc1=O,-11,23µM*,x,-21,-23,18µM*
CCCCCn1c(=O)[nH]c2cc(C(=O)NCCc3ccc(OC)c(OC)c3)ccc2c1=O,-2,0%,6%,-22,-18,-15%
COc1ccc(C(=O)C2CCCN(Cc3cccn3-c3nccs3)C2)cc1F (centres undefined),-12,23µM*,-8%,-84*,-9,21µM*
Cc1ccc(N2C(=O)CCSC23C(=O)N(Cc2ccccc2)c2ccccc23)cc1F (centres undefined),x,21µM*,2%,x,x,12µM*
CCCC[C@@H]1C[C@H]1C(NC(=O)Cc1ccccc1)c1ccc(Cl)cc1 (some centres undefined),x,x,-1%,x,x,x
COC(=O)c1cn([C@H]2C[C@@H](C(=O)N3CCCCCC3)N(Cc3ccsc3)C2)nn1,x,0%[9.04 µM],x,x,x,-15%
COC(=O)[C@@]1(Cc2ccc(F)cc2)[C@H]2c3cc(C(=O)N(C)C)n(Cc4ccc(OC)c(OC)c4)c3C[C@H]2CN1C(=O)c1ccccc1,-6,u,-3%,-2,-13,u
O=C(N/N=C/C(Br)=C/c1ccccc1)C(O)c1ccccc1 (centres undefined),u,5.8µM*,10%,-20,1,8.2µM*
O=C(NCc1ccccc1)c1cccn1-c1nnc(N2CCCCC2)s1,x,u,5%,x,x,u
Cc1cc(C)c2nc(-c3cccc(Cl)c3)c(C)c(C(=O)N3CCOCC3)c2c1,-12,u,6%,-82*,0,u
COc1ccc(Cc2nc3ccc(C(=O)NCCc4ccccn4)cc3o2)cc1OC,7,-20%,4%[56.1 µM],-7,0,-20%
COc1cc(C(F)(F)F)nc(-c2ccccn2)n1,-1,18%,3%,9,-1,-22%
Cc1cccc(OCc2nc3ccccc3c(=O)n2N)c1,2,u,5%,-23,0,29µM*
CC1(C)CC(=O)C2=C(C1)OC(N)=C(C#N)C2c1ccccc1[N+](=O)[O-] (centres undefined),-3,21µM*,4%,5,4,u
Cc1ccc(N2CCN(c3ncccc3[N+](=O)[O-])CC2)c(C)c1,-24,2%,x,-50*,u,u
O=C1CC(SC2=NCCS2)C(=O)N1c1ccc(Cl)cc1 (centres undefined),-13,6%,1%,0,2,0%
Cc1nc2cc(NC(=O)[C@@H]3C[C@@H](Sc4ccccn4)CN3C3CCCCCC3)ccc2s1,x,15%[9.04 µM],x,x,x,1%
COc1ccc2cc(CN(CCc3ccccc3)Cc3nnnn3Cc3ccco3)c(=O)[nH]c2c1,-7,u,11%,-25,-10,16µM*
Cc1ccccc1Cn1ccc(NC(=O)c2nn3cccnc3c2Cl)n1,-5,21µM*,0%,-11,-4,u
CC(=O)Nc1sc(C)c(C)c1C(=O)OCC(=O)Nc1ccccc1,7,u,-1%,-4,5,-17%
COc1ccc(CCc2nc3ccccc3n2C(CCc2ccccc2)c2nc3ccccc3[nH]2)cc1 (centres undefined),1,u,x,-16,-8,u
O=C(CCl)N1c2ccccc2Sc2c1ccc1ccccc21,-1,3.7µM*,x,-102*,-3,5.8µM*
C1CCCCCC2(CCCCC1)OCC(CN1CCOCC1)O2 (centres undefined),4,u,4%,7,-11,23µM*
CCN(CC)S(=O)(=O)c1ccc(S(=O)(=O)N(CC(=O)Nc2ccccc2)Cc2ccco2)cc1,-1,18µM*,1%,6,7,u
COC(=O)C1(C(=O)OC)C2C(=O)C3C(C21)C3(C(=O)OC(C)(C)C)C(=O)OC(C)(C)C (centres undefined),-22,6%,x,-9,6,-18%
SMILES,CtBP-E1A blk,TDP1 cell CPT,TDP1 inh,IL1B secr inh,Six1-Eya2 blk,DT40 TDP1 no CPT
CCSc1nc2sc3c(c2c(=O)n1-c1ccc(C)cc1)CCCC3,x,u,-1%[12.3 µM],x,x,8.2µM*
COc1cc2ccc(-c3ccc4ccccc4n3)cc2cc1OC,1,u,x,-4,10,6.5µM*
COc1cc(S(=O)(=O)Nc2ccc(C)cc2)ccc1N=Cc1c(C)c(C#N)c(=O)n(C)c1O,x,u,5%,1,3,13µM*
CCC(CC)C(=O)Nc1ccc2nc(SCC(=O)N3c4ccccc4CC3C)sc2c1 (centres undefined),x,12µM*,1%,x,x,16µM*
COCCn1c(SCC(=O)Nc2ccccc2C(F)(F)F)nc2ccccc2c1=O,0,-21%,x,26,-5,u
CCCc1nc2ccc(C)cn2c1Cc1ccsc1,-10,13µM*,x,36,1,9.2µM*
Oc1ccc2sc(-c3ccccc3O)c(-c3ccc(OCCN4CCCCC4)cc3)c2c1,2,21µM*,x,104,-4,u
CCOC(=O)c1ccc(N2C(=O)c3n[nH]c(C)c3C2c2ccccc2)cc1 (centres undefined),-11,-16%,8%,-6,-1,-24%
CCc1nc2ccccc2c(C(=O)OCC(=O)C(C)(C)C)c1C,-4,u,-3%,15,0,18µM*
O=S(=O)(c1ccccc1)N1CCC2(CC1)CN(c1ccncc1)C2,x,u,x,x,x,9.2µM*
COc1cc(C)ccc1OCC(=O)OCC(=O)c1cc(C)n(CC2CCCO2)c1C (centres undefined),-7,1%,2%,-16,-13,5%
COC(=O)c1cc(C(=O)NCCN2C(=O)S/C(=C\c3cccs3)C2=O)cc([N+](=O)[O-])c1,-2,u,0%,-12,1,u
S=C(Nc1ccc(Nc2ccccc2)cc1)Nc1ccccn1,u,6.5µM*,0%,u,u,6.5µM*
COc1ccc(NC(=O)c2cc3c(s2)CCC(C)C3)cc1S(=O)(=O)N1CCOCC1 (centres undefined),-22,u,5%,0,-2,21µM*
